Outcome and fluorescence, % of fluorescein control data for 40 molecules are collected here from PubChem BioAssay (Tox21).

Values without a mark were called inactive. Calls of active or inactive are those of the source. Calls come from the whole dose curve; as a rule, active = well fitted curve in the direction sought with a large enough effect in the repeat runs; inconclusive = weak or mixed curves; inactive = flat fitted curve, though single readings scatter.
% is set by controls: 0 for no effect and ±100 for the full control effect.

This experiment is described as follows: qHTS assay to test for compound auto fluorescence at 535 nm (green) in HepG2 cells (AID 720675). The following applies: green autofluorescence 485/535 nm, 1 h; series mostly up to 91.3 µM. The text has this: National Center for Advancing Translational Sciences [NCATS]
NIH Chemical Genomics Center [NCGC]
U.S. Environmental Protection Agency [EPA]
National Institutes of Environmental Health Sciences [NIEHS]
National Toxicology Program [NTP]
U.S. Food and Drug Administration [FDA]
Compound auto fluorescence often interferes with screening of the compound library against various biological targets and signaling pathways. Some of these compounds may have fluorophoric properties. Such properties may interfere with the assay outputs resulting in false positives and/or negatives. To decrease such complications and ensure the compound activities are relevant in terms of biological response, the Tox21 10K compound library was screened for auto fluorescence.
From the fluorophores used as reporter signals in our screening assays, the auto fluorescence equivalencies of compounds against three fluorophores have been evaluated: Triamterene, Fluorescein and Rose Bengal sodium for blue, green and red fluorescence, respectively. The fluorescence intensities were measured using Excitation/Emission wavelengths at 405/460nm, 485/535nm and 540/590nm for blue, green and red labels, respectively. This assay includes the green fluorescence data.
Tox21 Assay Protocol Summary:
2,000 HepG2 cells in 5 uL of culture medium (MEM containing 10% FBS) per well were dispensed into black wall/clear bottom 1536-well plates using a Multidrop Combi Dispenser (ThermoFisher Scientific, Waltham, MA). The assay plates were incubated overnight at 37 C to allow cell attachment to the well bottom, followed by the transfer of 23 nL compound or DMSO vehicle by a pintool work station (Kalypsys , San Diego, CA). After the assay plates were incubated for 1 hr at 37 C and 5% CO2, fluorescence intensities in the assay plates were measured by an Envision (PerkinElmer, Shelton, CT) plate reader using three labels for measuring blue, green and red fluorescence at […] 460, 535 and 590 nm respectively.
Background: qHTS replaces the single test concentration by a dilution series.
As for `Nc1ccc(N=Nc2ccc(N)cc2)cc1`, the molecule was classed as inactive.

On to `CC/C=C\C/C=C\C/C=C\CCCCCCCC(=O)OCC`, for which the molecule was classed as inactive.

`C=CC(=O)O`: the outcome was inactive.

As for `CC(CCc1ccc(O)cc1)NCCc1ccc(O)c(O)c1` (stereo not given), the molecule was classed as inactive.

As to `CCC(CO)(CO)CO`, the molecule was called inactive.

Consider `ClC1=C(Cl)C1(Cl)Cl`, for which the result was inactive.

As to `CC(=O)C(C)=O`, the call was inactive.

Regarding `Cc1ccc(Nc2c(F)cccc2Cl)c(CC(=O)O)c1`, the outcome was inactive.

Take `COC(=O)C1=C(C)NC(C)=C(C(=O)OC(C)(C)CN(C)CCC(c2ccccc2)c2ccccc2)C1c1cccc([N+](=O)[O-])c1` (stereo not given): the outcome was inactive.

Turning to `O=C(CCS)OCC(COC(=O)CCS)(COC(=O)CCS)COC(=O)CCS`, the outcome was inactive.

In the case of `CC1CCCO1` (stereo not given), the call was inactive.

Regarding `Nc1nc(-c2ccc([N+](=O)[O-])cc2)cs1`, the call was inactive.

Take `CCOC(=O)C(C)O` (stereo not given): the molecule was called inactive.

For `O=C(O)CN1C(=O)c2cccc3cccc(c23)C1=O`, the call was inactive.

For `CC(C)c1ccc(C(=O)N=C(N)N)cc1S(C)(=O)=O`, the call was inactive.

As for `C=CCOC(=O)COCCC(C)C`, the outcome was inactive.

Turning to `CCC(Cl)CC(Cl)C(Cl)C(Cl)C(Cl)C(C)Cl` (stereo not given), the fluorescence, % of fluorescein control is -0.0606% [at 13.4 µM].

Regarding `COc1cc(NCc2ccc3nc(N)nc(N)c3c2C)cc(OC)c1OC`, the molecule was called inactive.

As to `O=C(O)CCC(=O)c1ccc(-c2ccccc2)cc1`, the fluorescence, % of fluorescein control was 0.0165% [at 18.6 µM].

For `CSSc1ccoc1C`, the molecule was called inactive.

As for `Nc1c(Cl)cc(Cl)cc1[N+](=O)[O-]`, the outcome was inactive.

`O=c1[nH]c2cc(C(F)(F)F)c(N3CCOCC3)cc2n(CP(=O)(O)O)c1=O`: the outcome was inactive.

Take `CC(C)COC(=O)c1ccc(O)cc1`: the outcome was inactive.

On to `c1ccc(CNc2ncnc3c2ncn3C2CCCCO2)cc1` (stereo not given), for which the molecule was called inactive.

Regarding `CCCCCCCCCCCSCC(=O)O`, the call was inactive.

For the molecule `Cc1ccc2nc(N)[nH]c(=O)c2c1Sc1ccncc1`, the molecule was classed as inactive.

As to `CC(=O)OCCC(C)CC(C)(C)C` (stereo not given), the call was inactive.

For the molecule `O=C(/C=C/c1ccc([N+](=O)[O-])cc1)c1ccccc1`, the result was inactive.

`CN1C(CSCC(F)(F)F)Nc2cc(Cl)c(S(N)(=O)=O)cc2S1(=O)=O` (stereo not given): the outcome was inactive.

Turning to `O=C(O)c1cc(Cl)cc(Cl)c1O`, the call was inactive.

With `CC(C)(C)CCCCCCOC(=O)c1ccccc1C(=O)OCCCCCCC(C)(C)C`, the molecule was classed as inactive.

As for `O=C(O)c1ccc(O)cc1O`, the outcome was inactive.

As to `CSCC[C@H](NC(=O)[C@H](Cc1c[nH]c2ccccc12)NC(=O)CCNC(=O)OC(C)(C)C)C(=O)N[C@@H](CC(=O)O)C(=O)N[C@@H](Cc1ccccc1)C(N)=O`, the outcome was inactive.

With `O=C(c1ccccc1)c1ccc(O)cc1`, the result was inactive.

Consider `CC1=CC[C@@H]2C[C@H]1C2(C)C`, for which the fluorescence, % of fluorescein control is 0.0991% [at 18.6 µM].

As for `COc1cc(S(=O)(=O)Nc2ccccc2)c(OC)cc1N`, the call was inactive.

For `C[C@@H]1[C@H](O)[C@@H](C)/C=C/C=C\C=C\C=C\C=C\C=C\C=C\[C@H](O[C@@H]2O[C@H](C)[C@@H](O)[C@H](N)[C@@H]2O)C[C@@H]2O[C@](O)(C[C@@H](O)C[C@@H](O)[C@H](O)CC[C@@H](O)C[C@@H](O)CC(=O)O[C@H]1C)C[C@H](O)[C@H]2C(=O)O` (stereo in doubt), the call was inactive.

With `N[C@@H](Cc1cc(I)c(O)c(I)c1)C(=O)O`, the molecule was called inactive.

`CC(=O)OCCC1CCCCC1`: the molecule was classed as inactive.

`CNS(=O)(=O)c1cc(C(=O)N2CCC(CCN3C4CCC3CC(n3c(C)nc5ccccc53)C4)(c3cccc(F)c3)CC2)c(Cl)cc1F` (stereo not given): the outcome was inactive.
